Reference: the supplement of paper PMC10849652
The full data set covers some 8,800 targets. This sample favours those with a hit. About 0.5% of all pairs of compound and target were hits. Values without a mark were called inactive.

Legend:
Test in all cases: log2 fold change, soluble protein after heating vs DMSO (PISA); higher = thermal stabilisation; K562 lysate, 10 uM; active = over 0.2 and 3.5 SD of the protein, either way, in both replicates (recomputed)
[1] = compound: C=CC(=O)N1CCC[C@@H](n2nc(-c3ccc(Oc4ccccc4)cc3)c3c(N)ncnc32)C1 [ibrutinib]
Summary of the method: (§1)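 K562 pellets were dounce-homogenised in PBS pH 7.4 containing 1 mM MgCl2, and the crude extract, at 1 mg/mL protein, was exposed to 10 μM compound for 30 min. Aliquots were heated for 3 min across 48°C-58°C, pooled, brought to 0.5% NP-40 at 4°C and spun at 21,000xg for 90 min, with the supernatant taken as soluble protein. TMTpro 16plex LC-MS/MS with equalised channel sums quantified that protein. Values are log-two fold changes in thermal stability relative to solvent controls, taken from duplicates.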

[2] = compound: CC(=O)c1cnc2ccc(-c3cc(Cl)c(O)c(Cl)c3)nc2c1N[C@H]1CC[C@H](CN(C)C)CC1
Summary of the method: as §1

[3] = compound: CC(C)(C)Cn1c(N)nc2ccc(-c3[nH]c(C(C)(C)C)nc3-c3ccc(F)cc3)nc21 [ralimetinib]
Summary of the method: as §1

[4] = compound: CC(C)(O)CC(=O)NCCn1ccc2ncnc(Nc3ccc(Oc4cccc(C(F)(F)F)c4)c(Cl)c3)c21
Summary of the method: as §1

[5] = compound: CC(C)C1=C2N=C(C=C(N2N=C1)NCC3=CC=CC=C3)NCCCCCCN
Summary of the method: as §1

[6] = compound: CC1=C(C2=C(C=C1)C(=O)C3=CC=CC=C3N2CCCN)C
Summary of the method: as §1

[7] = compound: CC1=C(C=C(C=C1)NC(=O)C2=CC(=CC=C2)N(C)C)NC(=O)C3=CC=C(C=C3)O
Summary of the method: as §1

[8] = compound: CC1=CC=C(C=C1)SC2=C3C=C(SC3=CN=C2)C(=O)N
Summary of the method: as §1

[9] = compound: CCCS(=O)(=O)Nc1ccc(F)c(C(=O)c2c[nH]c3ncc(Cl)cc23)c1F
Summary of the method: as §1

[10] = compound: CCN(CCCOc1ccc2c(Nc3cc(CC(=O)Nc4cccc(F)c4)[nH]n3)ncnc2c1)CCOP(=O)(O)O [barasertib]
Summary of the method: as §1

[11] = compound: CC[C@@H]1C(=O)N(C)c2cnc(Nc3ccc(C(=O)NC4CCN(C)CC4)cc3OC)nc2N1C1CCCC1
Summary of the method: as §1

[12] = compound: CC[C@@H]1C(=O)N(C)c2cnc(Nc3ccc(C(=O)N[C@H]4CC[C@H](N5CCN(CC6CC6)CC5)CC4)cc3OC)nc2N1C(C)C [volasertib]
Summary of the method: as §1

[13] = compound: CCn1c(C(=O)N(C2CC2)C2CC2)cc2c3c(ncn3C)c(Nc3cc(C)n(C)n3)nc21
Summary of the method: as §1

[14] = compound: CN1CCN(CCOc2cc(OC3CCOCC3)c3c(Nc4c(Cl)ccc5c4OCO5)ncnc3c2)CC1 [saracatinib]
Summary of the method: as §1

[15] = compound: CC1=C(C(CC(=O)N1)C2=CC=C(C=C2)C(F)(F)F)C(=O)NC3=C(C=C4C(=C3)C=NN4)F
Summary of the method: as §1

[16] = compound: CC1=C(C=C(C=C1)NC(=O)C2=CC(=CC=C2)C(C)(C)C#N)NC3=CC4=C(C=C3)N=CN(C4=O)C
Summary of the method: as §1

[17] = compound: CCCS(=O)(=O)Nc1ccc(F)c(C(=O)c2c[nH]c3ncc(-c4ccc(Cl)cc4)cc23)c1F [vemurafenib]
Summary of the method: as §1

[18] = compound: CCn1cc(-c2ccnc3[nH]c(-c4cccc(CN(C)C)c4)cc23)c(-c2ccc(NC(=O)N(C)C)cc2)n1
Summary of the method: as §1

[19] = compound: CN1CCC(CNc2ccc3ncc(-c4cccc(OC(F)(F)F)c4)n3n2)CC1
Summary of the method: as §1

[20] = compound: CN1CCN(c2nc(C3=C(c4c[nH]c5ccccc45)C(=O)NC3=O)c3ccccc3n2)CC1 [sotrastaurin]
Summary of the method: as §1

UniProt Q71SY5, sequence (Q71SY5 whole entry, looked up): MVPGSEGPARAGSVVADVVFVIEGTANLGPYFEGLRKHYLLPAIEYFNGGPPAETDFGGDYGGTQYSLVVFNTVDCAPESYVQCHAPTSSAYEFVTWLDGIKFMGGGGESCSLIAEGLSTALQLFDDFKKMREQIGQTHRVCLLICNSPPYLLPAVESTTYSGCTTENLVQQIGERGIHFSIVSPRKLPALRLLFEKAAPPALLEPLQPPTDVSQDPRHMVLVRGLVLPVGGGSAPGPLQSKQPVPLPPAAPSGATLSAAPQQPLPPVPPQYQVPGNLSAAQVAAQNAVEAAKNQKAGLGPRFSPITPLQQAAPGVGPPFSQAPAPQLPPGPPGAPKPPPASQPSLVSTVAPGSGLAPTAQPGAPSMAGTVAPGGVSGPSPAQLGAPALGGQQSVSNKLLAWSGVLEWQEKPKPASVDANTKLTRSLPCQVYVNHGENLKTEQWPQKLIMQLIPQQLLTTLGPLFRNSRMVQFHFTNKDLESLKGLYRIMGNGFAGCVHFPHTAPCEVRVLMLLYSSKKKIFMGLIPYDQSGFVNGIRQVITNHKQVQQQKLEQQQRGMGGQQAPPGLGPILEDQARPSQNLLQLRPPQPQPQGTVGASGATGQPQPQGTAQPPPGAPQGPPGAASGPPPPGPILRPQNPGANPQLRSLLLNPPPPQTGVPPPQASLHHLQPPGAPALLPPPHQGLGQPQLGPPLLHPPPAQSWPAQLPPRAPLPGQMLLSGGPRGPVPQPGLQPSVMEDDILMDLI
UniProt P36507, sequence (P36507 whole entry, looked up): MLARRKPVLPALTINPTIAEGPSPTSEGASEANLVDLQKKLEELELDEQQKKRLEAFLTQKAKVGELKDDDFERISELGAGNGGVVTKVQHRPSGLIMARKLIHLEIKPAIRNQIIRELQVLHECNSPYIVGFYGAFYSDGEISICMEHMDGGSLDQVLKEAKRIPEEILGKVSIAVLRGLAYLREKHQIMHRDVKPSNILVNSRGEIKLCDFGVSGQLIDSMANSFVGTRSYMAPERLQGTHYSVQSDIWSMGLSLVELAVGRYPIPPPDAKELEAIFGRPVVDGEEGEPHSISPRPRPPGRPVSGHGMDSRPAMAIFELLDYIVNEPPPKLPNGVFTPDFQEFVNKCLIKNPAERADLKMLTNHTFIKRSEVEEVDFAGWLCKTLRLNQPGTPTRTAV
UniProt P53667, sequence (P53667 whole entry, looked up): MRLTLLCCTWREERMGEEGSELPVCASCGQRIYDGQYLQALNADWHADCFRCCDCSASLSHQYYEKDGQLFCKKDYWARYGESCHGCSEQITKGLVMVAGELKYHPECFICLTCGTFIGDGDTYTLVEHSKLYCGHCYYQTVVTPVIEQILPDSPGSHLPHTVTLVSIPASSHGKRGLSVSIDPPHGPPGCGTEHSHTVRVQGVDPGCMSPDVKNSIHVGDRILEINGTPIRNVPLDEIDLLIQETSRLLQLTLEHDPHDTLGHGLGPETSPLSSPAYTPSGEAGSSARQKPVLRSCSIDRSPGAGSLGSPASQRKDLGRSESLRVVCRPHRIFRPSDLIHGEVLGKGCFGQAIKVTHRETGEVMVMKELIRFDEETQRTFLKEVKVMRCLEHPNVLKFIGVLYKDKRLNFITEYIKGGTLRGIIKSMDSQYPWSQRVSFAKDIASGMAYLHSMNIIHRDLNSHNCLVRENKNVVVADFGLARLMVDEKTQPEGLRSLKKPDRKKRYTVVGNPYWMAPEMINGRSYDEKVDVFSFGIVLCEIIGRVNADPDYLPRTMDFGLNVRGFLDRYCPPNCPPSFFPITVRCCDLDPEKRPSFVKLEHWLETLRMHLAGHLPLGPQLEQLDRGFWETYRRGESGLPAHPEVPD
UniProt O95819, sequence (O95819 whole entry, looked up): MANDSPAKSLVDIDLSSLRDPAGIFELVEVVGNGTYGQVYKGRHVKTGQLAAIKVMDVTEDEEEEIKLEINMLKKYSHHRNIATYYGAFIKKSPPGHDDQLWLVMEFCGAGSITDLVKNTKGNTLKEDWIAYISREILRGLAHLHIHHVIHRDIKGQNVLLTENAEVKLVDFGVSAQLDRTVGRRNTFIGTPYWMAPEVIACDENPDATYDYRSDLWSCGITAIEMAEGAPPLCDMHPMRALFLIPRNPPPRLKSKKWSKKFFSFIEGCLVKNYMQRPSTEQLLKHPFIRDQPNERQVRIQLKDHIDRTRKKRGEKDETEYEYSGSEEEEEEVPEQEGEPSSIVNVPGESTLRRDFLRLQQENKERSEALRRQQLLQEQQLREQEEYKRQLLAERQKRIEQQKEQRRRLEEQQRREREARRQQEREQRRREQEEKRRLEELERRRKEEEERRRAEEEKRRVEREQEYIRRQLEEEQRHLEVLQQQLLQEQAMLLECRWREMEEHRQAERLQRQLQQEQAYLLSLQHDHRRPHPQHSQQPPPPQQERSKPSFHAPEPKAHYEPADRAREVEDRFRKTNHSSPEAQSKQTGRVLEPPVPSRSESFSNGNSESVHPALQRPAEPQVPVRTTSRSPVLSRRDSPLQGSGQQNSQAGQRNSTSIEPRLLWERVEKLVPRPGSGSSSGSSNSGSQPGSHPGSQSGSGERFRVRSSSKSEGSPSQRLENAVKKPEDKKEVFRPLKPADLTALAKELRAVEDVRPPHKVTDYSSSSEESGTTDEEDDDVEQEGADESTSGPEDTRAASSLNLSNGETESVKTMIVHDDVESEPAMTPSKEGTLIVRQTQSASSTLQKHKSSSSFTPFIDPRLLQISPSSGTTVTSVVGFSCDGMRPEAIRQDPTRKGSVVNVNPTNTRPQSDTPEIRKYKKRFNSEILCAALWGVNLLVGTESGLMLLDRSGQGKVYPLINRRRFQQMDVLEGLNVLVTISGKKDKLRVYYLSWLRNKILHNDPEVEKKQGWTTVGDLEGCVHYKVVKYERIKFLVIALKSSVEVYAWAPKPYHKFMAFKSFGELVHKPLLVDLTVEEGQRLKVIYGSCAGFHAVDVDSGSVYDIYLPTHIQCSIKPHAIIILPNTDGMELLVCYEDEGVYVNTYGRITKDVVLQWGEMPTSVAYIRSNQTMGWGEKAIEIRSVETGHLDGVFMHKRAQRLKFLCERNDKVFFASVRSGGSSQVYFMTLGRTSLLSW
UniProt Q15013, sequence (Q15013 whole entry, looked up): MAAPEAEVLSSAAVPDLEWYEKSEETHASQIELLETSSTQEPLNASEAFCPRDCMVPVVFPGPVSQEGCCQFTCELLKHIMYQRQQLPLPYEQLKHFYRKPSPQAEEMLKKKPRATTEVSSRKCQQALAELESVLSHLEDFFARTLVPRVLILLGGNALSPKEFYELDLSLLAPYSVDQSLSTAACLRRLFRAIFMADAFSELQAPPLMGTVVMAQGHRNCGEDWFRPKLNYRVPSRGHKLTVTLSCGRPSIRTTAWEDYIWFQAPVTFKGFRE
UniProt Q16659, sequence (Q16659 whole entry, looked up): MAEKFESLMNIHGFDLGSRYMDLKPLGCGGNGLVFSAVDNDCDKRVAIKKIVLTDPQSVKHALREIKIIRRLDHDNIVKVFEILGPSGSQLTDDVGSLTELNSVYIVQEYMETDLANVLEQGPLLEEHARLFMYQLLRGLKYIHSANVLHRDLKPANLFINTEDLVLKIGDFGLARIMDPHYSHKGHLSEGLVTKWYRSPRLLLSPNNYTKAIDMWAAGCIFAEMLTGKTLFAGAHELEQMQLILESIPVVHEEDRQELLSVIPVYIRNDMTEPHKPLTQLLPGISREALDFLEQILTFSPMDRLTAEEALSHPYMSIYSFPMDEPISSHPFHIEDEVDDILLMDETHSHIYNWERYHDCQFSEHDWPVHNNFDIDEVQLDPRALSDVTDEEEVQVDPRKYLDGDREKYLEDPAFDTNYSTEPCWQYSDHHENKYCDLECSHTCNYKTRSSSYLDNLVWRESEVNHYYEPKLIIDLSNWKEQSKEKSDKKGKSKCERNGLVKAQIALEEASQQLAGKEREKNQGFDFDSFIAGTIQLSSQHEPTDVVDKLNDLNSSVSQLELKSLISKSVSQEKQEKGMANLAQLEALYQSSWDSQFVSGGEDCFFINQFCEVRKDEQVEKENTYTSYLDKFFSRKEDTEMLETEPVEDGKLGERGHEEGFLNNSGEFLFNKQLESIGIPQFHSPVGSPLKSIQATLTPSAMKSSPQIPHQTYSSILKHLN
UniProt O15243, sequence (O15243 whole entry, looked up): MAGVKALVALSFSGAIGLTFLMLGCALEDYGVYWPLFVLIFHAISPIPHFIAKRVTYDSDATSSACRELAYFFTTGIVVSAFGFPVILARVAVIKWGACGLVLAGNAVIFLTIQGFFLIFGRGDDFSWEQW
UniProt P14174, sequence (P14174 whole entry, looked up): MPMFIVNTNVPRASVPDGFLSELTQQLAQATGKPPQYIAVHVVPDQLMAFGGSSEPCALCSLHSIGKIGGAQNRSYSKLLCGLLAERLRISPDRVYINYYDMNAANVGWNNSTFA
UniProt P08473, sequence (P08473 whole entry, looked up): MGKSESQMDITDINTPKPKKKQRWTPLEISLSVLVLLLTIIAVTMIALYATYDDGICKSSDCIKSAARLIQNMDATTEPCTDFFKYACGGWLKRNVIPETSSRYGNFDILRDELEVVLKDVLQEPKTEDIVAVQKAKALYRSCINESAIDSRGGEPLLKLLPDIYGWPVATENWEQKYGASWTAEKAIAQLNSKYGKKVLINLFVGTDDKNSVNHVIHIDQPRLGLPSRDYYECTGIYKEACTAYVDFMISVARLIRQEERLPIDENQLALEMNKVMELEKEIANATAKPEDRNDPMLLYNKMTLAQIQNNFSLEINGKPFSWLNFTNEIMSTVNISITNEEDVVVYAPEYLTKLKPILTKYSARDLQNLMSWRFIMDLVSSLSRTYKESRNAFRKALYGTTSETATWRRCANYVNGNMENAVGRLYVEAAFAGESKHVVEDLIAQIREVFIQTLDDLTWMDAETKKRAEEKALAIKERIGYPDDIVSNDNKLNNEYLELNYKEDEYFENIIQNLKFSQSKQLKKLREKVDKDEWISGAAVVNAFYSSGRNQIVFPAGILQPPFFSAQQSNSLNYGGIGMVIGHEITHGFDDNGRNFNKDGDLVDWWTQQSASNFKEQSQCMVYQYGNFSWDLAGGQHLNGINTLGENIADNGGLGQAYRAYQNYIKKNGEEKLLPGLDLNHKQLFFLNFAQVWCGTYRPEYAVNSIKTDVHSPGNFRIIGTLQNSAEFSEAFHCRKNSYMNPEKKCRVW

| Target | log2 fold change [1] | log2 fold change [2] | log2 fold change [3] | log2 fold change [4] | log2 fold change [5] | log2 fold change [6] | log2 fold change [7] | log2 fold change [8] | log2 fold change [9] | log2 fold change [10] | log2 fold change [11] | log2 fold change [12] | log2 fold change [13] | log2 fold change [14] | log2 fold change [15] | log2 fold change [16] | log2 fold change [17] | log2 fold change [18] | log2 fold change [19] | log2 fold change [20] |
| --- | --- | --- | --- | --- | --- | --- | --- | --- | --- | --- | --- | --- | --- | --- | --- | --- | --- | --- | --- | --- |
| MAP4K4 isoform 6 (UniProt O95819) | 0.056 | 0.001 | -0.19 | 0.027 | -0.021 | -0.127 | 0.002 | 0.037 | 0.073 | 0.06 | 0.06 | -0.04 | -0.025 | 0.006 |  |  |  |  |  |  |
| MAD2L1BP isoform 3 (UniProt Q15013) | -0.016 | -0.099 | 0.038 | 0.015 | -0.037 | -0.054 | -0.011 | -0.05 | 0.009 | 0.054 | -0.076 | -0.042 | 0.022 | 0.021 | 0.107 | 0.005 | 0.003 | 0 | 0.03 | 0.01 |
| MAPK6 (UniProt Q16659) | 0.07 | 0.025 | 0.004 | -0.05 | 0.012 | 0 | 0.029 | 0.021 | 0.001 | 0.047 | 0.034 | -0.001 | -0.029 | -0.014 | 0 | -0.006 | 0.006 | 0.221 (active) | -0.02 | 0.014 |
| MME (UniProt P08473) | 0.286 | -0.093 | -0.117 | -0.156 | -0.012 | -0.23 | -0.025 | -0.043 | -0.092 | -0.084 |  | 0.001 | 0.075 | -0.114 | -0.024 | 0.007 |  | -0.044 | 0.009 | 0.016 |
| MAP4 (UniProt P27816) | 0.002 | -0.005 | -0.016 | -0.002 | 0.016 | -0.016 | -0.001 | -0.008 | -0.017 | -0.016 | 0.064 | 0.033 | -0.022 | -0.009 | -0.023 | 0.006 | 0.01 | -0.042 | 0.036 | -0.027 |
| MAP4 isoform 5 (UniProt P27816) | 0.172 | 0.027 | -0.1 | -0.166 | 0.03 | 0.019 | 0.082 | 0.047 | -0.035 | -0.038 | 0.069 | 0.044 | -0.266 | 0.041 | 0.048 | 0.012 | -0.019 |  |  | -0.04 |
| LDAH isoform 2 (UniProt Q9H6V9) | 0.015 | 0.021 | 0.029 | 0.097 | -0.018 | 0.029 | 0 | 0.014 | 0.125 | 0.018 | 0.003 | -0.036 | -0.004 | 0.016 | 0.006 | 0.007 | 0.077 | -0.013 | -0.018 | -0.01 |
| LIMK1 (UniProt P53667) | 0.546 (active) | -0.04 | -0.125 | -0.161 |  | 0.026 | 0.059 | -0.148 | 0.179 | 0.007 | -0.195 | -0.215 | 0.108 | -0.022 | -0.067 | -0.085 | 0.234 | -0.104 | -0.028 | -0.15 |
| MAP2K2 (UniProt P36507) | 0.239 | 0.443 (active) | -0.052 | 0.173 | -0.007 | -0.033 | 0.013 | -0.014 | 0.184 | 0.026 | -0.076 | -0.089 | 0.008 | 0.093 | -0.009 | -0.017 | 0.224 | 0.252 | -0.047 | -0.002 |
| KLHL12 isoform 2 (UniProt Q53G59) | 0.156 | 0.067 | 0.123 | -0.032 | 0.073 | -0.041 | 0 | 0.007 | 0.061 | -0.413 (active) |  | -0.045 | 0.118 | 0.064 | 0.026 | -0.066 | 0.038 |  |  | -0.045 |
| MRPL19 (UniProt P49406) | 0.067 | 0.027 | 0.034 | -0.057 | 0.029 | 0.01 | 0.023 | -0.002 | 0.029 | 0.001 | -0.139 | -0.056 | 0 | 0.016 | -0.021 | -0.013 | 0.026 | 0.026 | -0.053 | -0.016 |
| MIF (UniProt P14174) | 0.101 | -0.057 | -0.002 | 0.01 | 0.003 | 0.009 | -0.019 | 0.049 | -0.047 | -0.02 | 0 | -0.025 | 0.021 | 0.002 | -0.095 | -0.004 | 0.025 | -0.274 | 0.084 | 0.002 |
| LEPROT (UniProt O15243) | 0.005 | -0.273 | -0.034 | 0.054 | 0.267 |  | 0.016 | 0 | 0.112 | 0.042 | 0.144 | 0.102 | -0.086 |  |  | 0.181 |  | -0.043 | -0.02 | -0.009 |
| LRRC7 (UniProt Q96NW7) | -0.081 | 0.026 | -0.115 | -0.073 |  | 0.041 | 0.09 | 0.086 | -0.024 | 0.062 | 0.056 | 0.047 | -0.008 | -0.044 |  | -0.062 | 0.112 | -0.033 | -0.043 | -0.012 |
| MAST2 (UniProt Q6P0Q8) | 0.136 | 0.054 | 0.033 | -0.084 | 0.071 | -0.157 | 0.031 | -0.022 | -0.062 | 0.105 | 0.068 | 0.045 | -0.127 | 0.056 |  | 0.03 | 0.134 | 0.102 | 0.06 | -0.024 |
| MED25 isoform 3 (UniProt Q71SY5) | -0.034 | 0.001 | -0.071 | 0.045 | -0.023 | -0.039 | 0.057 | 0.025 | 0.018 | 0.034 | -0.256 (active) | -0.032 | -0.046 | 0.032 | 0.038 | 0.035 |  | 0.013 | -0.056 | 0.083 |
| MED12 isoform 2 (UniProt Q93074) | 0.004 | -0.019 | 0.022 | -0.009 | -0.005 | 0.003 | 0.037 | 0.02 | 0.005 | 0.057 | -0.012 | -0.065 | 0.037 | 0.026 | 0.009 | -0.005 | -0.075 | 0.002 | -0.066 | 0.022 |
